From PubChem BioAssay (NCI) come the findings set out here.

Compounds without any hit were thinned out: in the full panel of roughly 83,000, 20% have a hit.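 For each line, cells grew in 96-well plates with the test compound present at a single concentration for 48 hours.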 A number with no mark means an inactive call. Active and inactive are the calls of the source. The calls were made as follows: active = growth percent below 10; inactive = the rest.

This assay has as its system MDA-MB-468 breast. The experiment in a line: NCI-60 one-dose screen, 48 h (100 = growth as untreated, 0 = no growth, -100 = all killed). The following applies: 10 µM unless noted.
In the case of `ClC1(Cl)C2CCCCCCC21` (centres undefined), the growth is 118%.

On to `O=C1C=CC(=O)N1CO`, for which the growth was 117%.

As to `COc1cc(NCC(O)CN(CC(C)C)CC(C)C)c2ncccc2c1` (centres undefined), the growth was -19.8% (active).

Regarding `C=C(C)[C@@H]1CC[C@]2(N=C=O)CC[C@]3(C)[C@H](CC[C@@H]4[C@@]5(C)Cc6c([nH]c7ccccc67)C(C)(C)[C@@H]5CC[C@]43C)[C@@H]12`, the growth was 92.5%.

For the compound `NC(=S)N/N=C/c1cc(-c2cccc(N)c2)ccn1`, the growth is -11.8% (active).

Take `COc1ccccc1/C=C1\Oc2ccc(O)c(O)c2C1=O`: the growth is 101%.

For `O=c1[nH]c2ccccc2cc1-c1nnc(Cc2ccccc2)o1`, the growth was 53.9%.

With `Cc1ccc(N(CC2=NCCN2)c2cccc(O)c2)cc1`, the growth is 93.3%.

Consider `COc1ccc(-c2cc(=O)c3c(OC)c4ccoc4cc3o2)cc1`, for which the growth was 101%.

For the compound `Cc1ccncc1NC=O`, the growth is 107%.

As to `CNC(=O)c1cc(Oc2cccc3nc(NC(=O)Nc4cc(C(F)(F)F)ccc4Cl)ccc23)ccn1`, the growth is 111%.

In the case of `CC(C)(C)n1cc(-c2ccnc(NCCCNS(=O)(=O)c3ccccc3)c2)c(-c2cccc(O)c2)n1`, the growth is 9.54% (active).

As for `NCCOc1ncccc1/C=C1\c2ccccc2-c2ccc(F)cc21`, the growth was -24.1% (active).

Regarding `O=C(CN1C(=O)CSC1=O)Nc1ccc(C(=O)/C=C/c2cc3ccccc3nc2Cl)cc1`, the growth is 48.7%.

With `CCCCCCCCCCCCCCCCCCSC1=CC(=O)C(OC)=C(OC)C1=O`, the growth is 105%.

`COC1=CC(c2ccc[nH]2)=N/C1=C\c1[nH]c(C)c(C(=O)OCCn2cc(CCC[C@@H]3Cc4cc(O)ccc4C4CC[C@]5(C)[C@@H](O)CC[C@H]5C43)nn2)c1C` (some centres undefined): the growth is 78%.

As for `Cc1cc(OI)c(C(C)C)cc1-c1cc(C(C)C)c(OI)cc1C`, the growth is 108%.

For the compound `CN1CCN(Cc2ccc(NC(=O)c3cncc(C#Cc4ncc5cnccn45)c3)cc2C(F)(F)F)CC1`, the growth was 86.7%.

Regarding `COc1cc2c(Nc3ccc(-c4ccc(N)cc4)cc3)ncnc2c(OC)c1OC`, the growth was 71.9%.

Regarding `CCC(C)(C)C(=O)O[C@H]1C[C@@H](C)C=C2C=C[C@H](C)[C@H](CC[C@@H]3C[C@@H](O)CC(=O)O3)[C@H]21`, the growth was 52.6%.

Consider `S=C(Cc1ccc2c(c1)CCCC2)N1CCOCC1`, for which the growth is 105%.

In the case of `CCN(Cc1cccc(S(=O)(=O)[O-])c1)c1ccc(C(=C2C=CC(=[N+](CC)Cc3cccc(S(=O)(=O)O)c3)C=C2)c2ccccc2S(=O)(=O)O)cc1`, the growth was 92.9%.

With `COc1ccc(NC(=O)CCn2cnc3c(cc(-c4ccccc4)n3-c3ccccc3)c2=O)cc1`, the growth is 79.5%.

With `C=C(C)[C@@H]1CC[C@]2(C)[C@H](C(=O)C=C3[C@@H]4C[C@](C)(C(=O)N5CCN(C)CC5)CC[C@]4(C)CC[C@]32C)[C@@]1(C)CCC#N`, the growth is -76.5% [100 µM] (active).

Regarding `CCSc1ccc([C@@H]2[C@@H](O)C(=O)N2c2cc(OC)c(OC)c(OC)c2)cc1`, the growth is 40.2%.

With `CCCC(=O)OCC(COC(=O)CCC)OC(=O)CCC`, the growth is 89%.

Consider `CON1C(=O)CC[C@]2(C)[C@H]3CC[C@@H]4C([C@@]5(C)CCC(=O)O5)CC[C@@]4(C)[C@]3(C)CC[C@H]2C1(C)C` (some centres undefined), for which the growth was 94.4%.

For `CCC(C(=O)[C@@H](C)[C@@H](O)[C@H](C)[C@@H]1O[C@@H]([C@@H](CC)C(=O)ONC(=O)c2ccccc2)CC[C@@H]1C)[C@H]1O[C@]2(C=CC(=O)[C@]3(CC[C@@](C)([C@H]4CC[C@](O)(CC)[C@H](C)O4)O3)O2)[C@H](C)C[C@@H]1C` (some centres undefined), the growth is -33.2% (active).

In the case of `Nc1ccc(S(=O)(=O)c2ccc(Cl)cc2)cc1`, the growth was 91.7%.

Turning to `CC(=O)Nc1nc(C)c(C(=O)NNS(=O)(=O)c2ccccc2)s1`, the growth is 107%.

With `CCCCCCCCCCCCNC(=S)N/N=C/c1ccc(Cl)c(Cl)c1`, the growth is 104%.

`CC1=C(CCC(C)N(C)Cc2ccc(OCCCN3CCCC3)cc2)C(C)(C)CCC1` (centres undefined): the growth was -18.6% (active).

In the case of `NS(=O)(=O)Oc1ccc2c(ccn2C(=O)C23CC4CC(CC(C4)C2)C3)c1`, the growth is 90.8%.

For the compound `C#CCO[C@H]1CC(CC#C)(CC#C)C(=O)[C@@H]2[C@H]1[C@H]1C[C@@H]3[C@@]4(C)CCC[C@@](C)(C(=O)OC)[C@@H]4CC[C@@]23C=C1C(C)C`, the growth is 94.7%.
